Assay results as given in publication PMC13494018.
A number with no mark means an inactive call. The rule behind the calls is not given here.

Target: VTCN1, Q7Z7D3
Sequence (Q7Z7D3 whole entry): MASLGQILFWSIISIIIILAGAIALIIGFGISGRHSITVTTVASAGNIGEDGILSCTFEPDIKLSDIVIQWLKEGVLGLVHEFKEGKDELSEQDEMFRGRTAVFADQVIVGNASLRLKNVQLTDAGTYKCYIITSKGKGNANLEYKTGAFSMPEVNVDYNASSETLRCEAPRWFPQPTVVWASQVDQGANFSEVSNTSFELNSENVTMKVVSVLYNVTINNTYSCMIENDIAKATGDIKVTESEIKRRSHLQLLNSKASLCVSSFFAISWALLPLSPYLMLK

Binder | binding in a display sort
d3r1_design_ppi_230_dldesign_0_cycle1_af2pred (protein) TLAESALKALKVIGKAAVEVAKELGEEVYKKVKKEVEKLLKEVESASPEERAKLAAEAAKKMQKKLEELEKLLKEKKKK | not found
d3r1_design_ppi_237_dldesign_0_cycle0_af2pred (protein) TPLEQLGKLVKEAKKAAKEAKELIKKGKAKEAAKLAREAAKKQIEKAKKIGEEYPEAKASAEAAAAYIEALAKEVEKEAKAAEA | not found
d3r1_design_ppi_340_dldesign_0_cycle1_af2pred (protein) EKEKVRKEAEKAIKKAKAAAKAAKAGKDLKAAEKAVKEAAKAAKAAVEAGDPELAEKVAKAAQEASTALNAALSKRLAA | not found
d3r1_design_ppi_369_dldesign_0_cycle1_af2pred (protein) AVPAELREILSKQALAKMEELEKEAKEKADTPEGLEVMEEAAEWFREAAKGLRAAGDEETAKKMEEKAKELEELAKEKKEK | not found
d3r1_design_ppi_404_dldesign_0_cycle0_af2pred (protein) SMTEIAQKAYEKAEEARKKMLKKAEEDPEARPKLPEIEALMKEAREKAVSAVVELLTKGESEEEAMKKAEEIIEEAKKEAEKIMK | not found
d3r1_design_ppi_404_dldesign_0_cycle1_af2pred (protein) NKVEVAQKAYDKAKEAKEKMIKEAKENPEAKPKIPEIEALMKKAQEEAVGKAVELLDKGATPEEALKAAEKIIKEAEKKAKEIIE | not found
d3r1_design_ppi_418_dldesign_0_cycle0_af2pred (protein) SEAEAVKATLKGAKETVKELKKEAEKNPEKAEEYAKEAEKIAKAAEKLAEKSSEEAKKEAKEVKEEAKEAKKLAKKIIEEKKAKE | not found
d3r1_design_ppi_418_dldesign_0_cycle1_af2pred (protein) DKNEAIKNTLKGAEKAVKELKKEAIKDPEKAEEYAKRAEEIAKAAKELAKQGTEEAKEEAKKVEKEAKEAKKEAKKVVEEKKKKE | not found
d3r1_design_ppi_541_dldesign_0_cycle1_af2pred (protein) MEEEKKKIEEEIEEVKEALKEAEKLFAKDPVAGAKYAENLAIALKKRGLSEEAINLAKEAAEKLKAEAEKVKAA | not found
d3r1_design_ppi_576_dldesign_0_cycle1_af2pred (protein) GEEEEKAKETIKKMEELAKKGAENPEKGKEYVAEAMRIGRETAKELSEEVGEKVLKKAEEIASEAMKKVLENKKKLA | not found
d3r1_design_ppi_578_dldesign_0_cycle0_af2pred (protein) MEELEEARKRADELEKEVKKLEPLFKEASKEAAELAENAKKAIEAAKKFIEDKSQIELAQRAVDQAEKNLKLAKELMEKILKEK | not found
d3r1_design_ppi_578_dldesign_0_cycle1_af2pred (protein) MEELEEAKKRAEELKKEVEENKEKFKEASKEAQELADNSLKAIKAAFKYIEEKEEVENAKRAVEVAEENYKKAKELAEKLLKEK | not found
d3r1_design_ppi_589_dldesign_0_cycle1_af2pred (protein) MEEDAKKAQEVADLLAKTAATGPAYADEAIAKTAEVLGPYFAEKLKKAIAAGPEEVKKMYDIVKQHAENIKAA | not found
d3r1_design_ppi_595_dldesign_0_cycle1_af2pred (protein) DLFKKGIEEAEKAYKKYPKLGLAVAQLVLAKYFLEAAKKSTPEEAKNYLEAAKLALEKSKELLKEVEAKLKAE | not found
d3r1_design_ppi_608_dldesign_0_cycle1_af2pred (protein) ATEEAKKYAEKAKELAKKAEEAAKKEGVEAGEEYLEKAKEEVLKAYKYAAESGDEEAKKAAEEALEAVEKAEKEIEKIKKEKE | not found
d3r1_design_ppi_648_dldesign_0_cycle0_af2pred (protein) GEEAAKKSKEAEKALEEAKKILKEGGKEGEEKAKKLVEEKVKELKKWGKETGTGGEALAKILKEEFEKAKKEK | not found
d3r1_design_ppi_677_dldesign_0_cycle1_af2pred (protein) MEEKKKKIDEKLILAGELAKKNGLLGEIVAKKAIEEGRKAGITEFSEEAVEALKIAFAAGAAARAALAAALA | not found
d3r1_design_ppi_687_dldesign_0_cycle0_af2pred (protein) MKKEEEEKKKKEKLKKKVEEKKEELKELKKAKEELEKAIEKLKPLAEKDPRIKANAEAAKKAAEEELKKKEEELEKLKKELE | not found
d3r1_design_ppi_688_dldesign_0_cycle0_af2pred (protein) MEELAEKAAKTASAALKEYATEEEKEEAEKKSKEFEKLAEEGKKNPEKAEEVLKELLEKAKEYQKKLEEKEKKEKEE | not found
